Screening results as filed in PubChem BioAssay.
A selection: hits, their analogues and other compounds. The true share with any hit is near 2.2%.
miR122 inh = miR-122 inhibition in Huh7 cells | activation (reporter increase), % at 12.5 µM | Huh7 miR-122 Renilla luciferase sensor, 48 h; neutral wells = 0, positive control = 100 | AID 602342 | hit rate 0.3% among 340,000;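 active = mean replicate activation score at least 90 and every replicate individually at or above 90; inconclusive = only one of the two criteria met; inactive = neither criterion met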;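 also: higher luciferase means less miR-122 activity so hits act as miR-122 inhibitors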
PGC1a acetyl inh = PGC1a acetylation modulation, inhibitor mode. AID 651687. inhibition, % at 15.6 µM. U2OS PGC1a acetylation, AlphaScreen anti-acetyl-lysine; with virally co-expressed GCN5 acetyltransferase. hit rate 0.17% among 350,000;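 active = every replicate shows inhibition of at least 40%; inconclusive = mean inhibition at least 40% but some replicate below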;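 also: 0% = neutral control wells and 100% = positive control wells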
C2C12 statin = protects C2C12 myotubes from simvastatin toxicity | rescue of ATP level, % at 7.49 µM | ATP luminescence, 48 h; scaled: DMSO 0, geranylgeraniol control 100 | hit rate 0.78% among 330,000 | AID 602340;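 active = mean ATP rescue above about 67%, or every replicate alone reaching that limit, limit read from the data, passing the limit was not always enough; inconclusive = no clear call, values can overlap the other calls; inactive = mean under the limit and some replicate under it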;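 also: myotubes were challenged with 10 µM simvastatin during compound exposure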
DENV2 CPE rescue = protects cells from dengue virus 2 cytopathic effect; DENV2-infected cells, cytopathic effect rescue, plate reader; hit rate 1.7% among 350,000; CPE inhibition, % at 9.99 µM; in the data active = CPE inhibition above about 20%, passing the limit was not always enough; inconclusive = no clear call, values can overlap the other calls; tested in BHK-21 cells;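 also: 0% = median of neutral control wells and 100% = median of positive control wells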
PvdQ acylase = blocks Pseudomonas aeruginosa PvdQ acylase activity; purified PvdQ acylase, fluorescence plate reader; inhibition, % at 10 µM; hit rate 0.063% among 340,000; AID 488965; in the data active = inhibition above about 30%, passing the limit was not always enough; inconclusive = no clear call, values can overlap the other calls;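 also: 0% = vehicle neutral wells and 100% = reference inhibitor wells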
* hit, by the source's call; ? = inconclusive; · = no result given; ! = repeats disagree; [ ] = dose if it differs, or a comment.

SMILES	miR122 inh	PGC1a acetyl inh	C2C12 statin	DENV2 CPE rescue	PvdQ acylase
Cc1nc2ncnn2c(N2CCN(C(c3ccccc3)c3ccccc3)CC2)c1C	-4	-1	79*	·	1
NS(=O)(=O)Oc1ccccc1	1	10	-1	52*	-4
O=C(NCc1ccccc1F)[C@@H]1[C@@H](CO)[C@@H]2Cn3c(cccc3=O)[C@@H]2N1CC1CC1	-2[16.7 µM]	·	6	6	·
C[C@@H]1CN([C@H](C)CO)C(=O)c2cc(NC(=O)Nc3ccc(C(F)(F)F)cc3)ccc2O[C@@H]1CN(C)CC1CC1	-6[16.7 µM]	·	-4	2	·
O=C(C[C@@H]1CC[C@@H](NC(=O)Nc2ccccc2F)[C@@H](CO)O1)NCc1ccc(F)cc1	·	2	·	8	·
Cc1noc(C)c1S(=O)(=O)Nc1ccc2c(c1)C(=O)N([C@@H](C)CO)C[C@@H](C)[C@@H](CN(C)S(=O)(=O)c1ccc(Cl)cc1)OCCCC[C@H](C)O2	-1[16.7 µM]	·	140*	-1	·
Nc1nc2c(s1)C(=O)CCC2	-4	-5	91*	·	-12
CCCN(C)C[C@H]1OCCCC[C@H](C)Oc2ccc(NS(=O)(=O)c3c(C)noc3C)cc2C(=O)N([C@@H](C)CO)C[C@H]1C	-1[16.7 µM]	14	·	32*	·
COc1cccc(NC(=O)Nc2ccc3c(c2)C(=O)N(C)C[C@@H](OC)[C@@H](C)CN(C)[C@H](C)CO3)c1	·	2	25	26*	·
COc1ccc2c3c([nH]c2c1)[C@H](CO)N(Cc1nccs1)CC31CN(Cc2nccs2)C1	·	1	·	4	·
COc1ccc2c3c(n(C)c2c1)[C@H](CO)N(CC1CCOCC1)CC31CN(C(=O)Nc2ccccc2)C1	·	-2	·	-2	·
CC(=O)N1CCN(C(=O)c2ccc(NS(=O)(=O)c3cc(C)ccc3C)cc2)CC1	·	·	·	0	-7
N#C[C@@H]1[C@H](c2ccc(C3=CCCCC3)cc2)[C@H](CO)N1C(=O)NC1CCCC1	·	·	·	27*	·
Cc1ccc(NC(=O)COC(=O)CCn2c(C)csc2=O)c([N+](=O)[O-])c1	-1	-3	·	0	-2
CNC[C@@H]1Oc2ncc(C#CC3(O)CCCC3)cc2C(=O)N([C@H](C)CO)C[C@@H]1C	-12[16.7 µM]	-2	-1	3	·
COCC(=O)Nc1ccc2c(c1)OC[C@@H](C)N(CC1CCCCC1)C[C@H](C)[C@@H](OC)CN(C)C2=O	·	-35	1	-3	·
Cc1sc2nc(CN(C(=O)c3cccs3)C3CCCC3)[nH]c(=O)c2c1C	11	12	148*	·	-15
COCC(=O)Nc1ccc2c(c1)[C@H]1C[C@@H](CC(=O)NC3CCCCC3)O[C@H](CO)[C@H]1O2	-12[16.7 µM]	-8	1	33*	·
Cc1cccc(OC(C)C(=O)Nc2nc(-c3ccncc3)cs2)c1 (stereo not given)	3	2	-8	106*	-11
CC(=O)Nc1ccc(Nc2nc(-c3ccccc3)nc3ccccc23)cc1	·	·	·	3	-4
COc1ccc(S(=O)(=O)N[C@H]2CC[C@@H](CCNC(=O)CN3CCOCC3)O[C@@H]2CO)cc1	·	9	3	4	·
C[C@@H]1CN([C@@H](C)CO)C(=O)c2cccc(NC(=O)Nc3ccc4c(c3)OCO4)c2O[C@H]1CN(C)Cc1ccc(Cl)c(Cl)c1	16[16.7 µM]	-10	-39	3	·
C[C@@H]1CN([C@H](C)CO)C(=O)c2cc(NC(=O)c3ccncc3)ccc2O[C@@H]1CN(C)C(=O)NC1CCCCC1	-1[16.7 µM]	-8	1	16	·
O=C1c2ccccc2C(=O)c2cc(N3CCCCC3)ccc21	·	5	-34	4	-11
C[C@H]1CN([C@@H](C)CO)C(=O)c2cc(NC(=O)Nc3ccc(F)cc3)ccc2O[C@H]1CN(C)C(=O)Nc1ccc(F)cc1	6[16.7 µM]	-13	3	·	·
SMILES	miR122 inh	PGC1a acetyl inh	C2C12 statin	DENV2 CPE rescue	PvdQ acylase
COCC(=O)N1C[C@@H](C)[C@H](OC)CN(C)C(=O)c2cc(NC(=O)C3CCC3)ccc2OC[C@@H]1C	·	4	-9	23*	·
Cc1ccc(C)c(S(=O)(=O)NCC(c2ccc3c(c2)OCO3)N2CCOCC2)c1 (stereo not given)	101*	·	1	-3	-13
COc1ccc(C2CC(=O)C(C=NCCN3CCN(C(C)=O)CC3)=C(O)C2)cc1 (stereo not given)	-1	-7	19	·	-7
CC(=O)N1[C@@H]2c3ccc(-c4ccccc4)c(=O)n3C[C@H]1[C@H](CO)[C@H]2C(=O)Nc1ccccc1	·	·	20	48*	·
C[C@H](NC(=O)C[C@H]1CC[C@H]2[C@H](COc3ccc(NC(=O)C4CCOCC4)cc3C(=O)N2C)O1)c1ccccc1	16[16.7 µM]	5	11	-10	·
COc1ccc(/C=N/N2CCN(c3ccc(Cl)cc3)CC2)cc1O	·	·	8	32*	-24
CC(C)C[C@@H]1COc2cc(NCCO)ccc2S(=O)(=O)N1	·	·	·	59*	·
N#C[C@@H]1[C@H](c2ccc(C#Cc3ccc(F)cc3)cc2)[C@@H](CO)N1C(=O)C1CCCC1	·	-27	8	51*	·
C[C@@H]1CN([C@H](C)CO)C(=O)Cc2cc(NC(=O)Cn3cnnn3)ccc2O[C@@H]1CN(C)CC1CCCCC1	-6[16.7 µM]	-1	30	22*	·
Cc1ccc(C(=O)NCc2ccncc2)cc1S(=O)(=O)Nc1cccc(C)c1C	?	·	0	2	-1
O=C(C[C@H]1C[C@H]2c3cc(NC(=O)NC4CCCC4)ccc3O[C@H]2[C@H](CO)O1)NCc1ccccn1	·	5	·	-10	·
CCCNC(=O)Nc1ccc2c(c1)OC[C@H](C)N(Cc1ccccc1)C[C@@H](C)[C@@H](OC)CN(C)C2=O	68[16.7 µM]	7	-3	-12	·
CSc1nsc(SC)c1NC(=O)Nc1ccccc1C	-7	103*	1	·	-13
CC(C)C[C@@]12C(=O)N(c3cccc(Cl)c3)C(=O)N1[C@H](c1ccc(Br)cc1)[C@@H]1C(=O)N(C(C)(C)C)C(=O)[C@@H]12	0	-20	98*	-4	-1
O=CC1=C(c2ccccc2)Oc2ccccc2O1	·	·	25	0	82*
CCS(=O)(=O)c1ncc(Cl)c(C(=O)Nc2ccc(C)cc2)n1	·	·	127*	1	1
O=C(c1ccccc1)N1CC(=O)N2[C@H](CO)[C@H](c3ccc(C#CCC4CCCC4)cc3)[C@@H]2C1	·	-2	·	21*	·
CCOc1cc(/C=N/NC(=O)C(=O)NC2CC2)cc(Br)c1O	-1	-6	-1	47*	-9
